molecular target: VGLL2; experiment: pooled miR-30 sensor sort-seq; sequence = guide strand; conditions: shRNA
Also: reference of the scale not given here.

Sequence	sensor-assay potency score (higher = more potent)
TAACAAAATAATTCACATCAGC	-0.803
TTCTCTACCACAGTCTTAGATG	-1.22
TACTTCTCTACCACAGTCTTAG	-0.503
TAAGTGAAGAGGACGCAGCGGG	-0.197
TAATGTTCGTCTCTTCTTCCTC	-0.332
TAAAATCTGACAGTAGTAGTGC	0.941
TTACTTCTCTACCACAGTCTTA	-0.551
TTGACTTCTCTTTACTTCTCTA	-0.415
TTGGATTTGCTCTTTCAGCAGC	-0.344

molecular target: VIPR2; experiment: as above; conditions: shRNA

Sequence	sensor-assay potency score (higher = more potent)
TTCAGGTGGATGTAATTCCTGG	-0.512
TTGACCAGCACTGAGATGGCTC	-0.324
TTCACCAGAATATAAAACGTGA	-0.447
TTTGCTGTAAAAATTGCTGAAG	-0.647
TAGTGGACGCCGAACAGCGGGA	-0.939
TTTTGCTTATGTTTCCTGCTTT	0.362
TCTGGGAACGTCTCTGACCATC	-1.08
TTGCTGAAGACTTTTGGGCAGG	-1.06
TTTGAGACCTCAGAAGCTCTGC	0.397
TAAAACGTGATCTTGCTCTCAT	1.2
TTTCGCTTCAGCTCGCACTGCA	0.156
TCTTGTACTGAGACTGGTCGTT	-0.0864

molecular target: VKORC1; experiment: as above; conditions: shRNA

Sequence	sensor-assay potency score (higher = more potent)
TAGGTGGTGATACAAACAATGC	-1.84
ATAGCATAGGTGGTGATACAAA	-1.7
ATAGGTGGTGATACAAACAATG	-1.33
TTGATTGAGGATGCTGTCCTGT	0.167
TAGAGCGAGAGCACTAAGCCCG	-0.598
AGCACGAAGAACAGGATCCAGG	-2.45
AACAATGCAGAAATCATAGAGC	-0.667
TCACGTTGATAGCATAGGTGGT	-0.749
TTGGACCTTCCGGAAACTGAGC	-1.21
TCATAGAGCACGAAGAACAGGA	0.298
TTGATAGCATAGGTGGTGATAC	-0.976
TAGAGCACGAAGAACAGGATCC	-0.705

molecular target: VN1R2; experiment: as above; conditions: shRNA

Sequence	sensor-assay potency score (higher = more potent)
TTGGGGTAGAGATTGTTCCTAC	-0.232
TTCTTTGTGATGTTGTTGTTGC	-0.241
TTATTGGATACAAAGCAGGAGA	-0.969
TAAACGTAGGTGATGAAGGAAA	-0.975
TTTGGTGGGTTTCTCTCCGTGT	-0.0937
TAACATAATGCAAAGGTGCTCA	-0.437
TACAAGACCAAAACGATGGAGC	-0.2

— the OligoGym collection
